Experimental findings from the supplement of paper PMC9135407 are described below.

The test system of this experiment is primary human hepatic stellate cells (donor 1). The experiment can be described thus: scaled lipid accumulation score (0 = DMSO-like, 1 = nortriptyline-like); higher = stronger HSC inactivation (lipid re-accumulation), active = hit call of the paper. The note with it: 48 h. As for the experimental part: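 Primary lipid accumulation screen in primary human hepatic stellate cell myofibroblasts (donor 1, passage 8) in 384-well plates. 100 nL of library compound was pin-transferred into 30 µL medium in duplicate, and cells were treated for 48 h. The 'Scaled' score combines distance from plate baseline, toxicity and reproducibility penalties, and is normalised to nortriptyline (positive) and DMSO (negative) controls on each plate. A hit is defined as scaled >0.85 or among the top 3 wells per plate.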

[1] abbreviates: library stock concentration: 10 mM.
Setting [2] is: library stock concentration: 1 mM.
Where [3] appears, read: library stock concentration: 3.33 mM.
[4] abbreviates: library stock concentration: 80 uM.
Where [5] appears, read: library stock concentration: 400 uM.
The mark [6] stands for this setting: library stock concentration: 2 mM.

Several values for one entry are separate records, joined by “and”; a condition that tells them apart may be missing. Equal values may be shown once. Where a name gives a salt, the structure may show the parent alone. The campaign covered roughly 5,800 compounds. About 620 (11%) showed activity. What follows is part of a selection rich in actives, with near analogues and random picks from the rest. Unmarked numbers belong to inactive results.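 Rule for the calls: active = score above a cut-off or among the top three wells of a plate; in these data no inactive exceeds 0.85.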

Regarding `CC(C)[C@H]1c2ccc(F)cc2CC[C@@]1(CCN(C)CCCc1nc2ccccc2[nH]1)OC(=O)C1CC1`, the “scaled lipid accumulation score” value under setting [1] was not above -0.055. With `CC(C)[C@H]1c2ccc(F)cc2CC[C@@]1(CCN(C)CCCc1nc2ccccc2[nH]1)OC(=O)C1CC1` [NNC 55-0396 dihydrochloride], under setting [1], the “scaled lipid accumulation score” value was 0.432. Take `COc1ccc(-c2nc3cc(F)ccc3s2)cc1OC`: under setting [2], the “scaled lipid accumulation score” value is not above 0.

For the molecule `C=C1C[C@]23C[C@@]1(O)CC[C@H]2[C@@]12C=C[C@H](O)[C@@](C)(C(=O)O1)[C@H]2[C@@H]3C(=O)O` [Gibberellic acid], the “scaled lipid accumulation score” value is not above 0.

On to `Cc1cc(I)ccc1Nc1c(C(=O)NOCC2CC2)cc(F)c(F)c1F`, for which, under setting [1], the “scaled lipid accumulation score” value was not above -0.001. On the same count and under the same terms, in the case of `CCc1cc2c(c(CC)n1)CCC(=O)N2Cc1ccc(-c2ccccc2-c2nn[nH]n2)cc1` [ZD 7155 hydrochloride] it was 0.009. Consider `CCCCCCCCCCCCCCC[C@@H](O)[C@H](CO)NC(=O)CCCCCCC` [C8 Dihydroceramide], for which the “scaled lipid accumulation score” value under setting [2] was not above -0.021. Take `CN(CCCOc1ccc(Cc2ccccc2)cc1)CCC(=O)O`: under setting [1], the “scaled lipid accumulation score” value is not above 0. In the case of `CCN(CC)CCOC(=O)C(c1ccccc1)c1ccccc1` [Adiphenine HCl], the “scaled lipid accumulation score” value under setting [3] is not above 0 and the “scaled lipid accumulation score” value under setting [1] was not above 0. Regarding `CCN(CC)CCOc1ccc(Cc2ccccc2)cc1.O=C(O)/C=C/C(=O)O` [DPPE fumarate], under setting [1], the “scaled lipid accumulation score” value was 0.879 (active). For `CCN(CC)CCOC(=O)C(c1ccccc1)c1ccccc1` [Adiphenine hydrochloride], the “scaled lipid accumulation score” value was not above 0. Also, the “scaled lipid accumulation score” value (library stock concentration: 5.7 mM) was 0.005. Moreover, the “scaled lipid accumulation score” value under setting [1] is 0.111.

As to `COc1ccc2c(c1)c(CC(=O)Nc1cccnc1)c(C)n2C(=O)c1ccc(Cl)cc1` [N-(3-pyridyl)-Indomethacin amide], the “scaled lipid accumulation score” value under setting [2] is 0.198. On to `CCCc1ccc(C(=O)Oc2ccc(C#N)cc2)cc1`, for which, under setting [1], the “scaled lipid accumulation score” value is 0.011. Turning to `CN(C)C(=O)CCSC(SCCC(=O)O)c1cccc(/C=C/c2ccc3ccc(Cl)cc3n2)c1` (stereo not given) [MK 571 (sodium salt)], the “scaled lipid accumulation score” value under setting [2] is not above 0. For the molecule `CCOc1cc2ncc(C#N)c(Nc3ccc(F)c(Cl)c3)c2cc1NC(=O)/C=C/CN(C)C` [Pelitinib (EKB-569)], the “scaled lipid accumulation score” value under setting [1] was 0.498. For `CCOc1cc2ncc(C#N)c(Nc3ccc(F)c(Cl)c3)c2cc1NC(=O)C=CCN(C)C`, the “scaled lipid accumulation score” value under setting [1] is 1.13 (active). Regarding `CCOc1cc2ncc(C#N)c(Nc3ccc(F)c(Cl)c3)c2cc1NC(=O)C=CCN(C)C` [Pelitinib (EKB-569)], under setting [3], the “scaled lipid accumulation score” value is 1.01 (active). Turning to `CCOc1cc(C(=O)Nc2ccc(Cl)c(-c3nc4ccccc4[nH]3)c2)cc(OCC)c1OCC`, under setting [1], the “scaled lipid accumulation score” value was 0.438.

`CCOc1cc2ncc(C#N)c(Nc3ccc(OCc4ccccn4)c(Cl)c3)c2cc1NC(=O)/C=C/CN(C)C`: the “scaled lipid accumulation score” value is not above 0 under setting [4], not above 0 under setting [5], 0.107 under setting [6] and 0.02 under setting [1]. As for `CCOc1cc2ncc(C#N)c(Nc3ccc(F)c(Cl)c3)c2cc1NC(=O)/C=C/CN(C)C`, the “scaled lipid accumulation score” value is, setting by setting: under setting [4], 0.071; under setting [5], not above -0.009; under setting [6], 0.269. Regarding `CCCCCC(=O)/C=C/[C@H]1[C@H](O)CC(=O)[C@@H]1CCCCCCC(=O)O` [15-keto Prostaglandin E1], under setting [2], the “scaled lipid accumulation score” value is not above 0.

In the case of `O=C(Nc1ccc([N+](=O)[O-])cc1O)Nc1ccccc1Br`, the “scaled lipid accumulation score” value reads like this: under setting [2], not above 0; under setting [1], 0.317. On to `O[C@@H](COc1cccc2ncccc12)CN1CCN(C2c3ccccc3[C@@H]3[C@H](c4ccccc42)C3(F)F)CC1` (stereo not given in full), for which the “scaled lipid accumulation score” value reads like this: under setting [3], 0.206; under setting [1], 0.837.

As to `CCC(C)N(C)C(=O)c1cc2ccccc2c(-c2ccccc2Cl)n1` (stereo not given), the “scaled lipid accumulation score” value under setting [1] was 0.007 and ≤ 0.

With `CC(C)(F)C[C@H](N[C@@H](c1ccc(-c2ccc(S(C)(=O)=O)cc2)cc1)C(F)(F)F)C(=O)NC1(C#N)CC1` [Odanacatib (MK-0822)], the “scaled lipid accumulation score” value was not above 0 under setting [3] and not above 0 under setting [1]. Turning to `CC(C)CCOc1ccc(N)cc1` [CP 24,879 (hydrochloride)], the “scaled lipid accumulation score” value under setting [2] is not above 0. For `CN(C)CCOc1ccc(-c2nc(-c3ccncc3)c(-c3ccc4c(c3)CCC4=NO)[nH]2)cc1`, under setting [3], the “scaled lipid accumulation score” value was 1.06 (active).

Regarding `OCCn1cc(-c2ccc3c(c2)CC/C3=N\O)c(-c2ccncc2)n1`, the “scaled lipid accumulation score” value is, setting by setting: under setting [4], 0.006; under setting [5], 0.086; under setting [6], not above -0.009; under setting [3], 0.041; under setting [1], ≤ 0 and ≤ -0.009. With `CN(C)CCOc1ccc(-c2nc(-c3ccncc3)c(-c3ccc4c(c3)CC/C4=N\O)[nH]2)cc1`, the “scaled lipid accumulation score” value by setting is: under setting [4], 0.074; under setting [5], 0.325 and 0.619; under setting [6], 0.7 and 0.684; under setting [1], 0.476 and 0.423 and 0.307. Consider `CCCCCC(O)CCC1C(O)CC(=O)C1CCCCCCC(=O)O` (stereo not given) [13,14-dihydro Prostaglandin E1], for which, under setting [2], the “scaled lipid accumulation score” value is not above 0.

As to `CCCCCC(O)CCC1C(O)CC(=O)C1CCCCCCC(=O)O` [13,14-dihydro-15(R)-Prostaglandin E1], the “scaled lipid accumulation score” value under setting [2] is not above 0. As for `COc1ccc(-c2nc(-c3ccc(-c4cccc(Cl)c4)o3)[nH]c2-c2ccc(OC)cc2)cc1` [Neurodazine], the “scaled lipid accumulation score” value is, setting by setting: under setting [2], 0.352; under setting [1], 0.113. In the case of `CC(=O)OC1CC2CCC1(C)C2(C)C` (stereo not given), under setting [1], the “scaled lipid accumulation score” value was not above 0. Still for that read-out and setting: in the case of `Cc1cc(C=C2C(=O)C=CC2=O)cc(C)c1O` [listing 1 of 2 here] it was 0.924 (active). Consider `Cc1cc(C=C2C(=O)C=CC2=O)cc(C)c1O` [listing 2 of 2 here], for which the “scaled lipid accumulation score” value was not above -0.001 under setting [4], not above -0.001 under setting [5], 0.593 under setting [6] and 0.464 under setting [3]. Regarding `CCCCCCCCCCCCCCCCOCC(COP(=O)(O)OCC[N+](C)(C)C)OCC` (stereo not given) [2-O-ethyl PAF C-16], under setting [2], the “scaled lipid accumulation score” value is not above 0. As for `CC(=O)NC(C(=O)O)c1ccccc1` (stereo not given), the “scaled lipid accumulation score” value under setting [1] was not above 0. Take `CC(=O)Nc1ccc([C@H](C)C(=O)Nc2ncc(C(C)C)s2)cc1`: the “scaled lipid accumulation score” value is not above -0.005 under setting [5], 0.175 under setting [6] and 0.348 under setting [1]. With `CC(C)C(=O)Nc1ncc(-c2cc(C(F)F)nn2-c2c(Cl)cccc2Cl)s1`, the “scaled lipid accumulation score” value under setting [1] was 1.1 (active). Still for that read-out and setting: under `CC(C)(C)c1cc(NC(=O)Nc2ccc(-c3cn4c(n3)sc3cc(OCCN5CCOCC5)ccc34)cc2)no1` [Quizartinib  (AC220) (10 mM)] stands 1.7 (active).

Turning to `Cc1ccc(-n2nc(C(C)(C)C)cc2NC(=O)Nc2ccc(OCCN3CCOCC3)c3ccccc23)cc1` [BIRB 796 (Doramapimod)], the “scaled lipid accumulation score” value was 0.017 under setting [3] and not above 0 under setting [1]. Consider `Cc1ccc(-n2nc(C(C)(C)C)cc2NC(=O)Nc2ccc(OCCN3CCOCC3)c3ccccc23)cc1`, for which the “scaled lipid accumulation score” value under setting [4] is not above -0.009, the “scaled lipid accumulation score” value under setting [5] is not above -0.009, the “scaled lipid accumulation score” value under setting [6] was 0.044 and the “scaled lipid accumulation score” value under setting [1] is not above -0.009. For the molecule `CC(C)(C)c1cc(NC(=O)Nc2ccc(-c3cn4c(n3)sc3cc(OCCN5CCOCC5)ccc34)cc2)no1` [Quizartinib (AC220)] [listing 1 of 2 here], the “scaled lipid accumulation score” value under setting [1] is 1.15 (active). On to `CC(C)(C)c1cc(NC(=O)Nc2ccc(-c3cn4c(n3)sc3cc(OCCN5CCOCC5)ccc34)cc2)no1` [Quizartinib (AC220)] [listing 2 of 2 here], for which the “scaled lipid accumulation score” value under setting [3] was 0.288. For `CC(C)(C)c1cc(NC(=O)Nc2ccc(-c3cn4c(n3)sc3cc(OCCN5CCOCC5)ccc34)cc2)no1` [Quizartinib  (AC220) (0.4 mM)], the “scaled lipid accumulation score” value under setting [5] is not above -0.005. As for `CC(C)(C)c1cc(NC(=O)Nc2ccc(-c3cn4c(n3)sc3cc(OCCN5CCOCC5)ccc34)cc2)no1`, the “scaled lipid accumulation score” value under setting [4] was not above 0, the “scaled lipid accumulation score” value under setting [5] is not above 0, the “scaled lipid accumulation score” value under setting [6] was 0.142 and the “scaled lipid accumulation score” value under setting [1] was 0.292. Take `O=C(Cc1ccc(-c2ccc(OCCN3CCOCC3)cc2)cn1)NCc1ccccc1`: the “scaled lipid accumulation score” value reads like this: under setting [4], 0.076; under setting [5], 0.268; under setting [6], 0.077; under setting [3], 0.093; under setting [1], 0.076 and 0.499. On to `CC(C)(C)c1cc(NC(=O)Nc2ccc(-c3cn4c(n3)sc3cc(OCCN5CCOCC5)ccc34)cc2)no1` [Quizartinib  (AC220) (2 mM)], for which, under setting [6], the “scaled lipid accumulation score” value is 1.02 (active). As to `C=C1CCC(O)C/C1=C\C=C1\CCCC2(C)C1CCC2C(C)CCC(O)C(C)(C)O` (stereo not given) [24,25-Dihydroxyvitamin D3], the “scaled lipid accumulation score” value under setting [2] is 0.016. In the case of `O=C(O)CCC/C=C\C[C@H]1C(=O)C[C@@H](O)[C@@H]1/C=C/[C@@H](O)COc1ccccc1` [16-phenoxy tetranor Prostaglandin E2], the “scaled lipid accumulation score” value under setting [2] was not above 0.

`CCCCCCCCCCCCCCCCCCCCCCCC(=O)NCCS(=O)(=O)O` [N-Lignoceroyl Taurine]: under setting [2], the “scaled lipid accumulation score” value is 0.009.

Consider `CCCCCC(O)C=CC1C(O)CC(O)C1CC=CCCCC(=O)O` (stereo not drawn) [8-epi-Prostaglandin F2a], for which, under setting [2], the “scaled lipid accumulation score” value was not above -0.021. Consider `O=C(Cc1ccccc1)Nc1nc2ccc(Cl)cc2c2nc(-c3ccco3)nn12`, for which the “scaled lipid accumulation score” value under setting [1] is 0.596.

With `CC(C)NC[C@@H](C(=O)N1CCN(c2ncnc3c2[C@H](C)C[C@H]3O)CC1)c1ccc(Cl)cc1` [listing 1 of 2 here], the “scaled lipid accumulation score” value under setting [1] is 0.881 (active). For the molecule `CC(C)NC[C@@H](C(=O)N1CCN(c2ncnc3c2[C@H](C)C[C@H]3O)CC1)c1ccc(Cl)cc1` [listing 2 of 2 here], the “scaled lipid accumulation score” value was not above -0.016 under setting [4]; not above -0.016 under setting [5]; 0.083 under setting [6]; 0.174 under setting [3]; 0.257 under setting [1].

With `CCCCCCCC/C=C\CCCCCCCC(=O)OCC(CO)OC(=O)CCCCCCC/C=C\CCCCCCCC` (stereo not given) [1,2-Dioleoyl-glycerol (18:1)], the “scaled lipid accumulation score” value under setting [2] is 0.004.

Consider `COc1cc(N2CCC(C(N)=O)CC2)ccc1Nc1nc(N)c(Cl)c(Nc2ccccc2S(=O)(=O)C(C)C)n1`, for which the “scaled lipid accumulation score” value is, setting by setting: under setting [4], not above 0; under setting [5], not above 0; under setting [6], 0.025; under setting [1], 0.537. With `O=C(O)CCCCCCC1C(=O)NC(=O)N1CCC(O)C1CCCCC1` (stereo not given), under setting [2], the “scaled lipid accumulation score” value was not above 0.
